Sm TGR block – blocks Schistosoma mansoni thioredoxin glutathione reductase | purified TGR, DTNB reduction, TNB absorbance 405 nm | Potency, µM (highest dose often 114 µM), most hits filed as inhibitors | 360,000 tested, 3% active | Q962Y6; also: nearly all actives have a fitted effect of over 60% in size
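Kinetic colorimetric format: TGR-catalysed, NADPH-driven DTNB reduction monitored via TNB absorbance. Enzyme dispensed at 20 nM; compound exposure 15 min at room temperature before reaction start.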
TbPYK inhibitor – inhibitors of Trypanosoma brucei pyruvate kinase; TbPYK enzyme, Kinase-Glo Plus ATP luminescence, 45 min; Q57TT1; Potency, µM (highest dose often 76.8 µM), actives largely listed as inhibitors; 410,000 tested, 0.12% active; also: nearly all actives have a fitted effect of over 50% in size
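Luminescent Kinase-Glo Plus end-point after 45 min room-temperature reaction of T. brucei pyruvate kinase started with 130 uM ADP (final). Buffer TEA 50 mM pH 7.2 with KCl, MgCl2, BSA, Tween-20; titration-based qHTS with fitted concentration-effect curves.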
FMDV antiviral – blocks foot and mouth disease virus | FMDV antiviral cell-based qHTS | Potency, µM (titrated, usually from 57.9 µM), most hits filed as inhibitors | 410,000 tested, 1.2% active; calls by dose curve; tested in HEK293T cells; also: read-out not given here; nearly all actives have a fitted effect of over 45% in size
RE007 growth inh – less growth of the S. pombe RE007 Vpr strain | S. pombe RE007 Vpr strain, BacTiter-Glo ATP luminescence, 24 h | AID 651644 | Potency, µM (series often up to 92.2 µM), usual class: inhibitors | 360,000 tested, 0.21% active; active = well fitted falling curve with a large enough effect; inconclusive = small, poorly fitted or top-dose-only effect; inactive = no such curve, though single readings can be large or run the other way; also: nearly all actives have a fitted effect of over 50% in size
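Fission yeast RE007 carrying one integrated HIV-1 vpr copy, seeded at OD 0.01 in PMG+AL medium with 23 nL pinned compound. Grown 24 h at 30 degrees; viability read by BacTiter-Glo luminescence after 5 min.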
Large screens that a line does not name were inactive. Hits are enriched below; roughly 3.7% of the tested compounds scored in any of these assays. Unless noted, calls follow the shape of the dose curve; as a rule, active = well fitted curve in the direction sought with a large enough effect; inconclusive = small, poorly fitted or top-dose-only effect, or another doubt; inactive = no such curve, though single readings can be large; an effect the other way counts as inactive or inconclusive.

COc1cccc(/C=C(/C(=O)OCC(N)=O)c2ccccc2)c1	none
O=S(NCc1ccccc1)C12CC3CC(CC(C3)C1)C2 (centres undefined)	none (no result: FMDV antiviral)
CCOCCCN(Cc1ccco1)C(=O)c1cc2c(=O)[nH]c3ccc(C)cc3c2s1	Sm TGR block 40µM
NC(=O)C1(N2CCCCC2)CCN(Cc2nc(-c3cccs3)no2)CC1	FMDV antiviral 35.5µM
COc1ccc2ccccc2c1CN(C)Cc1ccccc1	none
O=C1CC(c2ccco2)Cc2nc(N3CCc4ccccc4C3)ncc21 (centres undefined)	Sm TGR block 31.6µM
Cc1nc(-c2cccc(F)c2)sc1CCNC(=O)c1c(F)cccc1Cl	none (no result: RE007 growth inh)
O=C(c1ccc(F)cc1)N1c2nc(-c3ccco3)nn2C2(CCCCC2)[C@@H]2CCCC[C@@H]21	Sm TGR block inconclusive (no result: RE007 growth inh)
CCN1C(=O)/C(=C/c2nc3ccccc3c(=O)n2-c2ccccc2)c2ccccc21	FMDV antiviral 25.1µM
O=Cc1s/c(=N\S(=O)(=O)c2ccccc2)n(CCCCl)c1Cl	Sm TGR block 0.631µM, FMDV antiviral 7.94µM
CCN1CCC[C@@H]1CNC(=O)c1cc(S(=O)(=O)CC)ccc1OC	none (no result: Sm TGR block, FMDV antiviral, RE007 growth inh)
Cc1ccc(CN2C[C@H](Sc3ccccn3)C[C@H]2C(=O)Nc2ccc3sc(C)nc3c2)cc1	none (no result: Sm TGR block, TbPYK inhibitor, RE007 growth inh)
COc1ccc([N+](=O)[O-])cc1N(CC(O)CN1CCCCC1)S(=O)(=O)c1ccc(C)cc1 (centres undefined)	Sm TGR block 35.5µM
COc1ccc(OC)c(CN2CCCC(c3nc(-c4ccncc4)ncc3-c3ccccc3C)C2)c1 (centres undefined)	none (no result: Sm TGR block, TbPYK inhibitor, RE007 growth inh)
COc1ccc(NC(=O)CSc2nc(-c3ccc(OC)cc3)cc(=O)[nH]2)cc1	none (no result: RE007 growth inh)
COc1cc(/C=C2/NC(=O)N(Cc3ccccc3F)C2=O)cc(OC)c1O	Sm TGR block 14µM, TbPYK inhibitor inconclusive
CC[n+]1c(/C=C/c2ccc(OC)c(OC)c2)ccc2ccccc21	none
CC(=O)c1ccc(NC(=O)c2noc3c2CCC3)cc1	Sm TGR block 40µM, FMDV antiviral inconclusive
CCN(CC(=O)Nc1cc(Cl)ccc1C)C(=O)C1COc2ccccc2O1 (centres undefined)	Sm TGR block 20µM
COc1cccc(OC)c1OCC(=O)Nc1ccc(S(=O)(=O)N2CCCC2)cc1	FMDV antiviral 25µM (no result: Sm TGR block)
Cc1ccc(C(=O)/C=C/C(=O)O)cc1	Sm TGR block 2.51µM, TbPYK inhibitor inconclusive, FMDV antiviral inconclusive
CCOC(=O)C1=C(C)N(c2ccc(OCC)cc2)C(=O)/C1=C\c1ccco1	Sm TGR block 18µM
Cc1cc(C)cc(C(=O)NCc2nc(-c3cccc(NC(=O)c4ccccn4)c3)oc2C)c1	none (no result: Sm TGR block, TbPYK inhibitor, RE007 growth inh)
Cc1cccc(C)c1NC(=O)CCS(=O)(=O)c1ccc(Br)cc1	none
Cc1ccccc1-n1c([C@@H]2C[C@H]2c2ccccc2)n[nH]c1=S	TbPYK inhibitor inconclusive
O=C(NC1CCCCC1)Oc1cc2oc(=O)sc2cc1Br	Sm TGR block 3.16µM, TbPYK inhibitor inconclusive, FMDV antiviral inconclusive, RE007 growth inh inconclusive
NC(=O)c1ccccc1NC(=O)/C=C/c1c(Cl)cccc1Cl	none
Cc1noc(C)c1S(=O)(=O)N(CC(=O)NCCc1ccc(Cl)cc1)c1ccc(C(C)C)cc1	none (no result: RE007 growth inh)
CN(C(=O)c1cnc(N2CCN(c3ncccn3)CC2)c2ccccc12)c1ccc(Cl)cc1	FMDV antiviral 20µM
Cc1ccc(OCC(=O)Nc2nnc(S(=O)(=O)N3CCc4ccccc43)s2)cc1	none (no result: RE007 growth inh)
COc1ccc(-n2nc([N+](=O)[O-])c(=NCCc3ccc(OC)c(OC)c3)n2O)cc1	Sm TGR block 35µM, FMDV antiviral inconclusive
CCC1CCCCN1C(=O)CCc1nnc(Cc2c[nH]c3ccccc23)o1 (centres undefined)	Sm TGR block 25µM
CSc1nc(-c2ccco2)nn1C(=O)c1cccs1	Sm TGR block inconclusive
COc1ccccc1-c1nc(C#N)c(N2CC(C)CC(C)C2)o1 (centres undefined)	Sm TGR block 1.12µM
COC(=O)c1cc(OC)c(OC)cc1NC(=O)c1ccco1	FMDV antiviral inconclusive
Nc1nc2c(s1)CCc1c-2cnn1-c1ccccc1	Sm TGR block 2.8µM, TbPYK inhibitor inconclusive (no result: RE007 growth inh)
CC(=O)c1c(C)[nH]c(C2=NNC(=NCc3ccccc3)SC2)c1C	Sm TGR block 11µM
CC1(C)S[C@@H]2[C@H](N)C(=O)N2[C@H]1C(=O)O	none (no result: Sm TGR block, TbPYK inhibitor, RE007 growth inh)
COc1ccc(C2=NN(C(=O)COC(=O)c3ccc(S(C)(=O)=O)c([N+](=O)[O-])c3)C(c3ccco3)C2)cc1 (centres undefined)	FMDV antiviral 25µM (no result: Sm TGR block)
COc1ccc(C2=CC(=O)C=CC2=O)cc1	Sm TGR block 0.891µM (no result: TbPYK inhibitor, FMDV antiviral, RE007 growth inh)
CC1(c2ccccc2)CC(c2ccccc2)=Nc2ccccc2N1 (centres undefined)	Sm TGR block inconclusive
O=[N+]([O-])c1ccc(N2CCOCC2)c2cccnc12	none
COc1cccc(C2/C(=C(/O)c3ccccc3)C(=O)C(=O)N2Cc2ccco2)c1 (centres undefined)	Sm TGR block 50.1µM
Cc1ccc(Cl)cc1NC(=O)C1COc2ccccc2O1 (centres undefined)	none
O=C(NCc1ccccn1)c1ccco1	Sm TGR block 50.1µM
COc1cc(CN2CCN(CCCc3ccccc3)C(CCO)C2)cc(OC)c1O (centres undefined)	Sm TGR block 20µM
O=C(Nc1cccc(C(F)(F)F)c1)c1cccnn1	Sm TGR block 89.1µM
COC(=O)C1CCN(C(c2ccccc2)c2sc3nc(-c4ccco4)nn3c2O)CC1 (centres undefined)	none (no result: RE007 growth inh)
COc1cc(C2Nc3ccccc3-c3nnc(SCc4ccc(C)cc4)nc3O2)cc(OC)c1O (centres undefined)	FMDV antiviral 22µM (no result: RE007 growth inh)
COc1ccc(C2=CC(=O)C[C@H](c3ccc(OC)cc3)C2)cc1	none
CC(C)C(=O)Nc1ccc(N2CCCC2)cc1	Sm TGR block 35.5µM
Cc1ccc(CN2CCNC(=O)C2CC(=O)N(C)C2CCOCC2)cc1 (centres undefined)	Sm TGR block 44.7µM
COc1cc(C(c2c(O)nc(SC)[nH]c2=O)c2c(O)nc(SC)[nH]c2=O)cc(OC)c1OC	Sm TGR block 1.8µM
COc1cc(/C=C/C(=O)OCC(=O)N2CC(=O)Nc3ccccc32)ccc1O	Sm TGR block 45µM
O=C(C1=NN[C@@H]2C(=O)N(c3ccccc3C(F)(F)F)C(=O)[C@H]12)c1cnccn1	none
CCN1C(=O)NC(=O)/C(=C\c2cn(CC(=O)N3CCCC3)c3ccccc23)C1=O	Sm TGR block inconclusive
CCOC(=O)C1=C(O)/C(=C\c2cccs2)N=C1C	none
CC1(C)CC(C(CCN(Cc2ccccc2)C(=O)c2ccco2)c2ccc(F)cc2)CCO1 (centres undefined)	FMDV antiviral 14µM (no result: RE007 growth inh)
COc1ccc(N(C(=O)c2ccco2)S(=O)(=O)c2cccs2)cc1	Sm TGR block inconclusive
CCc1ccc(NC(=O)CSc2ccc3nnc(CCNS(=O)(=O)c4ccc(OC)cc4)n3n2)cc1	none (no result: RE007 growth inh)
Cc1ccc(/C=C/C(=O)Nc2cccnc2)o1	Sm TGR block 8.91µM, TbPYK inhibitor 28.2µM
O=C(/C=C/c1ccco1)Nc1ccccc1N1CCCC1	Sm TGR block 40µM
CCOc1cccc(/C(O)=C2/C(=O)C(=O)N(Cc3ccco3)C2c2ccncc2)c1 (centres undefined)	Sm TGR block inconclusive

Compound activity as filed in PubChem.
